Bioassay records deposited in PubChem by several laboratories.
An excerpt weighted towards active compounds, which were near 2.9% of everything screened.
MEKK2 mut-MEK5: signal of MEK5 binding to mutant human MEKK2 PB1 domain; bead flow cytometry, Alexa488-MEK5 binding to MEKK2 mutant; percent response, % at 10 µM; 290,000 tested, 0.35% active; in the data active = percent response above about 24%, passing the limit was not always enough
CRFR2-BP ag: agonists of human CRF-binding protein/CRF-R2 receptor complex; HEK293 CRF-R2/CRF-BP, calcium dye fluorescence (FLIPR); percent of saturating CRF peptide response; activation, % at 13.2 µM; 350,000 tested, 0.46% active;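 active = activation of at least 50%, plus an integration ratio under a set limit after plate pattern correction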;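 also: plate controls were neutral control wells without compound for no effect and CRF at EC100 for full effect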
MEKK3 PB1 HTS: modulators (inhibitors or enhancers) of MEK5 binding to human MEKK3 PB1 domain; 290,000 tested, 1.4% active; AID 1529; Q99759; bead-based flow cytometry, Alexa488-MEK5 binding to MEKK3; actives lie on both sides; 0 = blocked by unlabeled MEK5, 100 = vehicle; binding response (% of control), % at 10 µM;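 active = binding response more than 3 SD above or below the average of its plate-row segment, actives on both sides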;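 also: Alexa488 bead fluorescence after subtracting the streptavidin-only scavenger bead signal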
Target sequence (Q99759 whole entry, looked up, the tested form may be a part): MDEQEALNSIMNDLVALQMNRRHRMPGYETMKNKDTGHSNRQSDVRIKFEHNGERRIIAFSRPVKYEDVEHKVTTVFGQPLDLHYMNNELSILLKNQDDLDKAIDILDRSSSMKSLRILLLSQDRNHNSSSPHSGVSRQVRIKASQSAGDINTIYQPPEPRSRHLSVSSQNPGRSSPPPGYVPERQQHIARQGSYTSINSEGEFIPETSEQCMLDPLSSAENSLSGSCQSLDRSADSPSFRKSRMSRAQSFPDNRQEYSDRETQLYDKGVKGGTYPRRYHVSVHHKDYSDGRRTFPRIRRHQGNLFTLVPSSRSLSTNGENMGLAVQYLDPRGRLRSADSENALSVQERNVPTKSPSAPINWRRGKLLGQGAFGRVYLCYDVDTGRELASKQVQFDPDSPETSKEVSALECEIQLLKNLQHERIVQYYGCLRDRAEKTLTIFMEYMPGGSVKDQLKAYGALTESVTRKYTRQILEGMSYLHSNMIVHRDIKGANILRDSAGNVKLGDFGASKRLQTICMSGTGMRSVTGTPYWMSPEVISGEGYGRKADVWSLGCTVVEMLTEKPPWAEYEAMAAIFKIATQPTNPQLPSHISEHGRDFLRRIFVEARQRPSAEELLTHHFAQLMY
CRFBP-R2 block: antagonists of CRF-binding protein/CRF-R2 receptor complex | 350,000 tested, 0.59% active | AID 588475 | HEK293 CRF-R2/CRF-BP, CRF-induced calcium fluorescence | inhibition, % at 11.8 µM;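 active = inhibition of the ligand-induced calcium signal above about 50% at the single tested concentration, limit read from the data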
MEKK2 WT-MEK5: raises or lowers MEK5 binding to wildtype human MEKK2 PB1 domain. Q9Y2U5. AID 1531. bead flow cytometry, Alexa488-MEK5 binding to MEKK2 WT; actives lie on both sides. 290,000 tested, 1.1% active. binding response (% of control), % at 10 µM; in the data active = binding response below about 67% or above about 130%
ABCB6 inh 2: blocks the human ABCB6 transporter | Q9NP58 | K562-ABCB6 porphyrin accumulation, flow cytometry, 1 h; active compounds read low | fluorescence ratio to DMSO, % at 10 µM | 360,000 tested, 0.19% active | AID 602162;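 active = fluorescence ratio to DMSO below 75%, the collection mean minus 3 SD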;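 also: signal is porphyrin accumulated inside mitochondria; 100% equals median channel fluorescence of DMSO control wells; lower ratio means ABCB6 inhibition with less porphyrin fluorescence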
MEKK2wt confirm: raises or lowers MEK5 binding to wildtype human MEKK2, retest; bead flow cytometry, Alexa488-MEK5 binding to MEKK2 WT; actives lie on both sides; 5,900 tested, 2.4% active; shares compounds with MEKK3 PB1 HTS; binding response (% of control), % at 10 µM; AID 1892; in the data active = binding response below about 16% or above about 210%; inactive = in between
MEKK2mut confirm: signal of MEK5 binding to mutant human MEKK2, retest; shares compounds with MEKK3 PB1 HTS; bead flow cytometry, Alexa488-MEK5 binding to MEKK2 mutant; percent response, % at 10 µM; 5,900 tested, 2% active; AID 1893; in the data active = percent response mostly above about 71%, no sharp cut-off; inactive = mostly below about 38%;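 also: higher means compound restores mutant binding toward wildtype level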
MEKK3-MEK5 inh: MEKK3-MEK5 PB1 inhibition, single concentration confirmation; 5,900 tested, 1.8% active; shares compounds with MEKK3 PB1 HTS; bead flow cytometry, Alexa488-MEK5 binding to MEKK3; active compounds read low; binding response (% of control), % at 10 µM;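 active = binding response below 72% of control, or above a set upper limit, though filed actives all read lower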;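 also: 100% = DMSO only wells and 0% = binding blocked by excess unlabeled MEK5; lower values mean stronger disruption of MEK5 binding to MEKK3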
Active calls of the source: *; x = no result shown; [ ] = remark or other dose.

SMILES | MEKK2 mut-MEK5 | CRFR2-BP ag | MEKK3 PB1 HTS | CRFBP-R2 block | MEKK2 WT-MEK5 | ABCB6 inh 2 | MEKK2wt confirm | MEKK2mut confirm | MEKK3-MEK5 inh
CCOC(=O)C(C(=O)Nc1cccc(C)n1)C1CCCCC1 (stereo not given) | -3.0 | -0.6 | 101.0 | -9.0 | 95.0 | 97.0 | x | x | x
COc1cc(OC)c(C2Nc3ccccc3NC3=C2C(=O)CC(C)(C)C3)cc1OC (stereo not given) | 7.0 | 5.8 | 109.0 | -3.0 | 111.0 | 100.0 | x | x | x
CCC(C)NC(=O)Cc1cn(C)c2ccccc12 (stereo not given) | -14.0 | 0.3 | 3.0*[inhibitor] | -20.7 | 3.0*[inhibitor] | 95.0 | 102.0 | -12.0 | 96.0
O=c1[nH]c(SCc2n[nH]c(=S)n2-c2ccccc2)nc2ccccc12 | -4.0 | -1.7 | 98.0 | -25.2 | 98.0 | 89.0 | x | x | x
CCN1CCN(Cc2ccc(NC(=O)c3ccc(C)c(NC(=O)c4cc(-c5ccc(Br)cc5)n[nH]4)c3)cc2C(F)(F)F)CC1 | 75.0* | -1.2 | 109.0 | -10.7 | 150.0* | 98.0 | 239.0* | 126.0* | 109.0
CCCOC(=O)CC1C(=O)NCCN1C(=O)OC(C)(C)C (stereo not given) | -18.0 | 9.2 | 39.0*[inhibitor] | -9.8 | 48.0 | 97.0 | 103.0 | -1.0 | 102.0
Cc1ccc(-c2c[n+](CC(=O)Nc3nc(-c4ccccc4)cs3)c3n2CCC3)cc1 | 47.0 | -0.2 | 103.0 | -6.2 | 183.0* | 99.0 | 174.0 | 68.0 | 108.0
O=C(c1ccc(COc2ccccc2Cl)o1)N1CCN(c2ccccc2)CC1 | 0.0 | 0.7 | 106.0 | 4.6 | 100.0 | 96.0 | x | x | x
O=C(Nc1ccccc1C(=O)Nc1ccc(Cl)cc1)c1cccnc1 | 2.0 | -1.0 | 97.0 | -6.7 | 104.0 | 99.0 | x | x | x
O=C(NCC(=O)N(CC1CCCO1)C(C(=O)NC1CCCCC1)c1cccnc1)c1cccs1 (stereo not given) | 3.0 | -0.5 | 131.0* | -4.2 | 123.0 | 90.0 | 103.0 | 6.0 | 106.0
CC(NC(=O)c1ccccc1Cl)C(=O)O (stereo not given) | -1.0 | -0.2 | 96.0 | 0.9 | 96.0 | 110.0 | x | x | x
CC(=O)OCC1=C(C(=O)O)N2C(=O)C(NC(=O)c3ccc(F)cc3)C2SC1 (stereo not given) | 1.0 | 2.9 | 139.0* | -7.0 | 120.0 | 99.0 | 107.0 | 5.0 | 108.0
CCc1ccc(-c2nc(CN3CCC(C(=O)NCc4ccccc4OC)CC3)c(C)o2)cc1 | 16.0 | 1.1 | 104.0 | -30.3 | 156.0* | 105.0 | 114.0 | 3.0 | 104.0
COc1cccc(NC(=O)CSc2nc3c(sc4ccccc43)c(=O)n2CCN(C)C)c1 | 28.0 | -4.4 | 103.0 | -2.0 | 147.0* | 93.0 | 143.0 | 26.0 | 107.0
COc1cc(C(=O)Nc2ccc3c(c2)Cc2ccccc2-3)cc(OC)c1OC | -2.0 | -0.3 | 135.0* | -12.2 | 105.0 | 97.0 | 105.0 | 1.0 | 100.0
COC(=O)CCC(=O)OC1(C)C(=O)C2=CN(CCCCO)C(c3ccc(OC)cc3)=CC2=C(Br)C1=O (stereo not given) | -6.0 | x | 92.0 | x | 85.0 | x | x | x | x
COc1ccccc1NS(=O)(=O)c1cc(C(=O)N2CCCCCCC2)ccc1C | x | 0.1 | x | -0.7 | x | 100.0 | x | x | x
CN(C)C(=O)c1cnc(-c2ccccc2)nc1-c1ccccc1 | 2.0 | -0.7 | 102.0 | -7.2 | 104.0 | 95.0 | x | x | x
CN1C(=O)/C(=C/c2ccccc2Cl)Sc2ccc(C(=O)NCc3cccnc3)cc21 | 10.0 | 2.3 | 107.0 | 11.8 | 107.0 | 95.0 | x | x | x
COc1cc(OC)c(OC)cc1CN1CCN(S(=O)(=O)c2ccc(F)cc2)CC1 | 7.0 | -0.1 | 122.0* | 2.9 | 119.0 | 98.0 | 102.0 | 5.0 | 103.0
CCn1c(SCC(=O)c2c[nH]c3ccccc23)nc2cc(S(=O)(=O)N3CCOCC3)ccc21 | 3.0 | 1.7 | 96.0 | -10.2 | 62.0*[inhibitor] | 116.0 | 104.0 | 1.0 | 104.0
CC(C)(C)c1ccc(C(=O)N/N=C2\C3CN4CCN(C3)CC2(c2ccccc2)C4)cc1 | 0.0 | -0.3 | 132.0* | -13.3 | 106.0 | 98.0 | 100.0 | -4.0 | 101.0
CC1(C)Cc2c(cnn2-c2cccc(F)c2)C(NC(=O)CCc2cnccn2)C1 (stereo not given) | 2.0 | -1.1 | 102.0 | 8.5 | 102.0 | 91.0 | x | x | x
CC[n+]1c(/C=C/C=C/N(C(C)=O)c2ccccc2)sc2ccccc21 | -16.0 | 157.5* | 2.0*[inhibitor] | -120.0 | x | 957.0 | 13.0*[inhibitor] | 7.0 | 87.0
COc1ccc(/C=N/N=C2\SCC(=O)N2c2c(C)n(C)n(-c3ccccc3)c2=O)cc1OC | 4.0 | 1.0 | 146.0* | 9.2 | 108.0 | 101.0 | 102.0 | 2.0 | 104.0
SMILES | MEKK2 mut-MEK5 | CRFR2-BP ag | MEKK3 PB1 HTS | CRFBP-R2 block | MEKK2 WT-MEK5 | ABCB6 inh 2 | MEKK2wt confirm | MEKK2mut confirm | MEKK3-MEK5 inh
COc1ccccc1NC(=O)c1ccc(SCC(=O)NCc2ccccc2Cl)c([N+](=O)[O-])c1 | 0.0 | 1.0 | 133.0* | 23.2 | 103.0 | 92.0 | 95.0 | 0.0 | 103.0
CC(C)(C)c1ccc(C2=CC(c3ccccc3F)n3ncnc3N2)cc1 (stereo not given) | 3.0 | 16.3 | 105.0 | -4.3 | 105.0 | 94.0 | x | x | x
CCn1c(SCC(=O)OC)nc2sc3c(c2c1=O)CCC3 | 2.0 | -1.6 | 98.0 | 9.2 | 101.0 | 91.0 | x | x | x
CCCOP(=O)(c1ccccc1)c1ccccc1 | 0.0 | -0.8 | 141.0* | 16.5 | 106.0 | 97.0 | 97.0 | -6.0 | 99.0
CCC(=O)N1CCc2cc(Br)cc(S(=O)(=O)NCCN3CCCCC3CC)c21 (stereo not given) | -10.0 | 0.2 | 57.0*[inhibitor] | -3.2 | 68.0 | 93.0 | 103.0 | 0.0 | 100.0
CCOC(=O)Cc1csc(NC(=O)c2sc3nc4ccc(CC)cc4cc3c2N)n1 | 0.0 | 1.2 | 101.0 | -16.7 | 92.0 | 179.0 | x | x | x
O=C(CSC1=NS(=O)(=O)c2ccccc21)Nc1ccccc1 | 5.0 | 0.3 | 111.0 | -21.4 | 109.0 | 95.0 | x | x | x
COc1ccc2cnnc(SCC(=O)Nc3ccc(C(=O)O)cc3)c2c1OC | 0.0 | -1.8 | 143.0* | 3.5 | 111.0 | 101.0 | 100.0 | -1.0 | 102.0
COCc1ccc(CN2CCC(C(=O)Nc3cccc(-c4cccc(Cl)c4)c3)CC2)o1 | 25.0* | 6.0 | 108.0 | 5.1 | 177.0* | 97.0 | 180.0 | 39.0 | 111.0
CCOC(=O)c1cc2c(OC)c(OC)ccc2c2[nH]cc(C#N)c(=O)c12 | x | -0.5 | x | 2.8 | x | 98.0 | x | x | x
CN(C)CCCNc1cc(-c2ccccc2)nc2cc(-c3cccc(F)c3)nn12 | 40.0* | 3.2 | 108.0 | -20.7 | 192.0* | 94.0 | 179.0 | 35.0 | 105.0
COc1ccc(NC(=O)N(C)C[C@H]2Oc3ccc(NC(=O)C4CC4)cc3CC(=O)N([C@@H](C)CO)C[C@@H]2C)cc1 | x | -0.6 | x | 10.8 | x | 100.0 | x | x | x
COc1ccccc1N1C(=O)CCC1(C#N)c1ccc(Br)cc1 (stereo not given) | -6.0 | -0.2 | 98.0 | -12.7 | 97.0 | 103.0 | x | x | x
COc1cccc(Nc2c(Nc3cccc(OC)c3)c(=O)c2=O)c1 | 6.0 | 1.9 | 102.0 | -3.8 | 102.0 | 99.0 | x | x | x
